# The supplement of paper PMC11732987, “Enantioselective OTUD7B fragment discovery through chemoproteomics screening and high-throughput optimisation” (Communications Chemistry, 2025)
# A number with no mark means an inactive call.
# Key:
# Assay in all cases: log2 ratio of Biotin-Ahx-Ub-VS probe labelling (fragment/DMSO); higher = less target engagement (more negative = stronger competition), active = hit call of the paper (q ≤ 0.05, log2 ratio ≤ -1)
# Details in all cases: compound concentration: 200 uM; treatment time: 3 h
# USP19 = biological target: T1, USP19 (UniProt O94966)
# T1 sequence (whole entry): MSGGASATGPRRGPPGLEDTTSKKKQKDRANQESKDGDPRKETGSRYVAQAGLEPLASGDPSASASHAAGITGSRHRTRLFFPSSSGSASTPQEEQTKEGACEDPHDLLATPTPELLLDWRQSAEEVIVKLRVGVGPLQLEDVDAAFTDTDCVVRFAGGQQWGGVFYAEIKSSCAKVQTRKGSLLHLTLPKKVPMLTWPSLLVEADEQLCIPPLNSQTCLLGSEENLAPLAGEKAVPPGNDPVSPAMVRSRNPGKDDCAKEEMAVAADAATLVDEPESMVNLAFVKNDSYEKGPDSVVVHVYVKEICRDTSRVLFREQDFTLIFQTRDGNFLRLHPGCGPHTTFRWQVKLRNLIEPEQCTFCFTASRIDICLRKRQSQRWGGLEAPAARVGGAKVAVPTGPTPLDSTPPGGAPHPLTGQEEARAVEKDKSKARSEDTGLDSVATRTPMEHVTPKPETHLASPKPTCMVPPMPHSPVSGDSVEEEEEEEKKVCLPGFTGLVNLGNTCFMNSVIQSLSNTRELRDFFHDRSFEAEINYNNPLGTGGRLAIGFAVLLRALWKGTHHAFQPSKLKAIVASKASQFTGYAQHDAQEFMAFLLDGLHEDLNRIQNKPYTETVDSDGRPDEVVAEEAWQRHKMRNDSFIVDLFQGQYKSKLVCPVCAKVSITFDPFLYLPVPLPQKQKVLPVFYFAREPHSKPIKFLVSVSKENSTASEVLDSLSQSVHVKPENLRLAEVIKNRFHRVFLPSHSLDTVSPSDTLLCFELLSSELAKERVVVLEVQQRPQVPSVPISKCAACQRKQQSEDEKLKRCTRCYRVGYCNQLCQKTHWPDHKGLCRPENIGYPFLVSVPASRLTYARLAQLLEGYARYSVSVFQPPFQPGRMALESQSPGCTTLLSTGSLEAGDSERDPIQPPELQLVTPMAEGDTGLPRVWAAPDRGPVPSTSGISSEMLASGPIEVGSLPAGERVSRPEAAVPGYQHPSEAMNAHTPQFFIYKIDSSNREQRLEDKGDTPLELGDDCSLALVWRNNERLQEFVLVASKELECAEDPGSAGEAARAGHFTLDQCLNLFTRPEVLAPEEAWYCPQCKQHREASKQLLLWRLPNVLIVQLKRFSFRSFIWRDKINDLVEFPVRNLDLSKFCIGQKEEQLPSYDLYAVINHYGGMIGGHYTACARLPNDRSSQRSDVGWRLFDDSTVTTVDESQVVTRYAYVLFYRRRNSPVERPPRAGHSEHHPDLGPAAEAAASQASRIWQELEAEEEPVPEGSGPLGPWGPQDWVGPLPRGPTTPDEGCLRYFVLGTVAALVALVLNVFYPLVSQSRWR
# How it was run: (§1)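 The table lists average log2 ratios of fragment over vehicle, from an unpaired t-test on global-median-normalised Spectronaut label-free quantities. Proteins with ≥2 unique peptides were used. Samples were HEK293T lysate (495 µg) treated in triplicate with fragment at 200 µM or vehicle for 3 h, then with Biotin-Ahx-Ub-VS (0.5 µM final) for 1 h, with labelled DUBs NeutrAvidin-enriched and run by diaPASEF LC-MS/MS.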
# USP22 = biological target: T2, USP22 (UniProt Q9UPT9)
# T2 sequence (whole entry): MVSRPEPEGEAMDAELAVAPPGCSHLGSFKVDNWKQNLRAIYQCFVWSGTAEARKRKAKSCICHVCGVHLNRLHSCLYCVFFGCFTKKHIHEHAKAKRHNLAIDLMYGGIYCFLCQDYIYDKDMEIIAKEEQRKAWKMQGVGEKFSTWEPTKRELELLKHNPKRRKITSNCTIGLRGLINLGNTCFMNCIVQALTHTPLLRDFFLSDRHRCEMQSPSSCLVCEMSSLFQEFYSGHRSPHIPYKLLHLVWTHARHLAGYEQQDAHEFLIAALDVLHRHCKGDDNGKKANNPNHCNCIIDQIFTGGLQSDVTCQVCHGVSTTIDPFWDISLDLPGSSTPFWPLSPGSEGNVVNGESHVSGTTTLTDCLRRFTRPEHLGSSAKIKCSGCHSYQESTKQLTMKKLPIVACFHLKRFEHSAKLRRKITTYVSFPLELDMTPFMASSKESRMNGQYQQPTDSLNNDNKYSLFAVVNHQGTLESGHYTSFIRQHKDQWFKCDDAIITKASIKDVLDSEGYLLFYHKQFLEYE
# How it was run: as §1
# USP24 = USP24 (UniProt Q9UPU5)
# Sequence of USP24 (Q9UPU5 whole entry): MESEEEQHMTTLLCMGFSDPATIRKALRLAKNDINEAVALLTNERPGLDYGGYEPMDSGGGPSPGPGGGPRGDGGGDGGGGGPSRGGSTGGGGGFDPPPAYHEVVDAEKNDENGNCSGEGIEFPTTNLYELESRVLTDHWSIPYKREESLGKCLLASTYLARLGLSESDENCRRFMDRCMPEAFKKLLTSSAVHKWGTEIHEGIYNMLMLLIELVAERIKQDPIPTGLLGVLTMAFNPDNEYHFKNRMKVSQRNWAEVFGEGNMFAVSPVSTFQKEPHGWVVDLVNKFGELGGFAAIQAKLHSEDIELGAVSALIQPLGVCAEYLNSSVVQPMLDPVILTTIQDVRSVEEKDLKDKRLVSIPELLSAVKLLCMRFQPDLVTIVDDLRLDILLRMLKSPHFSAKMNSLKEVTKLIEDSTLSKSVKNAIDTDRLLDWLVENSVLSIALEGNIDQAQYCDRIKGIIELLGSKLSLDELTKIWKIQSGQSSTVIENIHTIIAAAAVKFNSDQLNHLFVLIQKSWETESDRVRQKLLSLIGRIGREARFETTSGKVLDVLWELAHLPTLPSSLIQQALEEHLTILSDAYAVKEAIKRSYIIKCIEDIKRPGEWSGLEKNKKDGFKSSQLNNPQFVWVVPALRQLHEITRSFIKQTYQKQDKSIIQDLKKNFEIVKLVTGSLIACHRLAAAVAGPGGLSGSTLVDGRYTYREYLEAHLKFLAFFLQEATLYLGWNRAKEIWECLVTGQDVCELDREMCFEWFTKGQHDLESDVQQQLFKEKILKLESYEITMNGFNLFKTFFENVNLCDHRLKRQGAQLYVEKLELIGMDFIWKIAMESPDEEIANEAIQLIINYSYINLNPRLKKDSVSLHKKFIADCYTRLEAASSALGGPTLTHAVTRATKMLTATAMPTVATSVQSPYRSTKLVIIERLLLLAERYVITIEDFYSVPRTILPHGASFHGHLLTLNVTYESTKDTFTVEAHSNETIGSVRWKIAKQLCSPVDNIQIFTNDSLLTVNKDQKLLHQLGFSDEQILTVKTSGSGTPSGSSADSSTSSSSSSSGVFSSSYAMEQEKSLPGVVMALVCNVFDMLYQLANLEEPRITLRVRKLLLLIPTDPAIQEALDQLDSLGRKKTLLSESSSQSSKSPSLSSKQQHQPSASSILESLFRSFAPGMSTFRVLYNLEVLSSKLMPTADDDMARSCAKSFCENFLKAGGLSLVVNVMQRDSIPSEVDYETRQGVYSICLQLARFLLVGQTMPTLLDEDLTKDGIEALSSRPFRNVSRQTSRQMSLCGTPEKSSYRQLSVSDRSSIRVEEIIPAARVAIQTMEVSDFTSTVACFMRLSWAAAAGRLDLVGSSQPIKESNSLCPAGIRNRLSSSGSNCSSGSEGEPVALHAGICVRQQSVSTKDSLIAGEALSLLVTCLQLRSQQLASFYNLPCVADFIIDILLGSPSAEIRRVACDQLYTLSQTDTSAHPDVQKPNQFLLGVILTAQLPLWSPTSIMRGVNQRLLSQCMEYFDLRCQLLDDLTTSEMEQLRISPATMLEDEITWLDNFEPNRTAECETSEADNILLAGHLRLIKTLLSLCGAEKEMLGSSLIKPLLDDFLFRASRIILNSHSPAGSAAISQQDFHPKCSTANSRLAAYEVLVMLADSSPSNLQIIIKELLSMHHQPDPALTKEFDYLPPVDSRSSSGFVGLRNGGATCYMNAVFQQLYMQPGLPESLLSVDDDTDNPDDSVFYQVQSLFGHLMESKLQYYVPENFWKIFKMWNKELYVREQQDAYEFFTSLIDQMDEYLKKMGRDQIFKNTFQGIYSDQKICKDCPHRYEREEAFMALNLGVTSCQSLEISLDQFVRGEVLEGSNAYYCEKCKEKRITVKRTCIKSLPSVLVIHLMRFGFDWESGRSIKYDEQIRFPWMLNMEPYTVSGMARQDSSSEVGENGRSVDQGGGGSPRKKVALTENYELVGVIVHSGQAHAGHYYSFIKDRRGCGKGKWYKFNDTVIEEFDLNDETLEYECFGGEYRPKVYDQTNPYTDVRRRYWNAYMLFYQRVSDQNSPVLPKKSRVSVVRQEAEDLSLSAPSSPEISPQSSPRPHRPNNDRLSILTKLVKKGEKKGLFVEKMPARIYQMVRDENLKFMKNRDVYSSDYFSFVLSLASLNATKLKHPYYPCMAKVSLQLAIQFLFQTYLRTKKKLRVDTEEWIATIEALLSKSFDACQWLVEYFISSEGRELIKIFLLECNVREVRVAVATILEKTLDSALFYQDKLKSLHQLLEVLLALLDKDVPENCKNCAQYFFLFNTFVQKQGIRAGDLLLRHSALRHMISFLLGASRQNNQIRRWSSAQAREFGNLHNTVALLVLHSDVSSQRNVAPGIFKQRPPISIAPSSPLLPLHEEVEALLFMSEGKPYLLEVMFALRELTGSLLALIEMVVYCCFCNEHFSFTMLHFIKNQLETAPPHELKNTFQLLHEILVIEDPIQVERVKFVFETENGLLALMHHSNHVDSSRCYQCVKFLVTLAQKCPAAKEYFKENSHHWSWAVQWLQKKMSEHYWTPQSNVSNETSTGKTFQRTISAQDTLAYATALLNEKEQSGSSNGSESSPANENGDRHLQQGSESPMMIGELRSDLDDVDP
# How it was run: as §1
# USP25 = biological target: T3, USP25 (UniProt Q9UHP3)
# T3 sequence (whole entry): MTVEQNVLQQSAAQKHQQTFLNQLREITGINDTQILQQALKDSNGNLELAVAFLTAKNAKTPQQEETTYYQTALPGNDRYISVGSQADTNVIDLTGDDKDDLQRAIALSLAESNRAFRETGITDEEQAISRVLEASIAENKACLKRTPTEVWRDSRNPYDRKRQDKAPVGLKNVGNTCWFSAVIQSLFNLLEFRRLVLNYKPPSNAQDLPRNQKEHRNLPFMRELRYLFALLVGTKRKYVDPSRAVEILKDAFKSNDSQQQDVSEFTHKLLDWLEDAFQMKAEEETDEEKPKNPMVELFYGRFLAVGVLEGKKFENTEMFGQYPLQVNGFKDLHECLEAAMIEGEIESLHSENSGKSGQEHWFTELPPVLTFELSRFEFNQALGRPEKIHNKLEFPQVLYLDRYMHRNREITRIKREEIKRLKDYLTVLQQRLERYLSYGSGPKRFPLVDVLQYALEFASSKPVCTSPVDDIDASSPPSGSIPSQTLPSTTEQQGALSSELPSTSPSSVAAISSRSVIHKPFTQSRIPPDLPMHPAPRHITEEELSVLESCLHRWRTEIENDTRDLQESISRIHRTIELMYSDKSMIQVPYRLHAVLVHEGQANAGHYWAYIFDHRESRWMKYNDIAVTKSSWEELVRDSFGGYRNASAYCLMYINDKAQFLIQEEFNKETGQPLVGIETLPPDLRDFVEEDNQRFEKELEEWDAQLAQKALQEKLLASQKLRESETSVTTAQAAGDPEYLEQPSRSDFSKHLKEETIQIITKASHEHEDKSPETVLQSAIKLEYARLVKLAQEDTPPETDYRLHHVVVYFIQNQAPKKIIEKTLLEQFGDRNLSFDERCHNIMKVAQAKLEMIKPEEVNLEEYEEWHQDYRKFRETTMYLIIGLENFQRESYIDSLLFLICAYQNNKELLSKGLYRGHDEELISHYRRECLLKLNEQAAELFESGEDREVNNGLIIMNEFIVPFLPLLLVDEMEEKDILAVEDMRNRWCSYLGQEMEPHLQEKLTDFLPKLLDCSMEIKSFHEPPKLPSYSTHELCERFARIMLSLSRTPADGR
# How it was run: as §1
# USP28 = biological target: T4, USP28 (UniProt Q96RU2)
# T4 sequence (whole entry): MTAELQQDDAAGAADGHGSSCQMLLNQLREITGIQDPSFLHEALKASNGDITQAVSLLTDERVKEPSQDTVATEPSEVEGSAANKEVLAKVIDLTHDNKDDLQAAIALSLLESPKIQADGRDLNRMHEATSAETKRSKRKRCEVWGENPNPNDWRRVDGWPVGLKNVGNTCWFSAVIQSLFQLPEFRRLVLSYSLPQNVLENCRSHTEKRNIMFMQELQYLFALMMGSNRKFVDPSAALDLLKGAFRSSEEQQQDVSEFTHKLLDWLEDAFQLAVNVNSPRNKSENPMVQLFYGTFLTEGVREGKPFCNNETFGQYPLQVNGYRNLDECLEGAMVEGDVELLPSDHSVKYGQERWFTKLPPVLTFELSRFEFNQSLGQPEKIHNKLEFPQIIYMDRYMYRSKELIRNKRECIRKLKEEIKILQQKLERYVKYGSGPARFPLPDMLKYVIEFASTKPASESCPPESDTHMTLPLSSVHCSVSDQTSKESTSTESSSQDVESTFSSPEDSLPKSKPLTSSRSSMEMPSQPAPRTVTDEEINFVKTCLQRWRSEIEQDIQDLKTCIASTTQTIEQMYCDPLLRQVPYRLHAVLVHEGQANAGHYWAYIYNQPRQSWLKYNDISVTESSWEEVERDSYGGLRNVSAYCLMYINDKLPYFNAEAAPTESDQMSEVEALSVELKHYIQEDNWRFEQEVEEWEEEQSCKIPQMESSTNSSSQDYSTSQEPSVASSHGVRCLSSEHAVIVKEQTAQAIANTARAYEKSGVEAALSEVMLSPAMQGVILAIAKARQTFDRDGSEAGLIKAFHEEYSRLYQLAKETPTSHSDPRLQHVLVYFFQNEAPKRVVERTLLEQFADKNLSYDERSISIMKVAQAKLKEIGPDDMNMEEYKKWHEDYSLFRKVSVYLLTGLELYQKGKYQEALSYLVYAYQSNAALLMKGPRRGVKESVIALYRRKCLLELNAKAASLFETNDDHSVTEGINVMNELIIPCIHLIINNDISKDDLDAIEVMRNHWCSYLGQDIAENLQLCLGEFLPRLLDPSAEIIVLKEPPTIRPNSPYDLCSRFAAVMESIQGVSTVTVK
# How it was run: as §1
smiles,measurement,setting,value
CCC1c2ccsc2CCN1C(=O)CCl (stereo not given),log2 ratio of Biotin-Ahx-Ub-VS probe labelling,USP19,-0.544
same,log2 ratio of Biotin-Ahx-Ub-VS probe labelling,USP22,0.0245
same,log2 ratio of Biotin-Ahx-Ub-VS probe labelling,USP24,-1.31 (active)
same,log2 ratio of Biotin-Ahx-Ub-VS probe labelling,USP25,-0.177
same,log2 ratio of Biotin-Ahx-Ub-VS probe labelling,USP28,-0.461
